Bioassay records as filed in PubChem.
Shown are actives, neighbours in structure and some others; about 1.8% of the full set was active somewhere.
H9c2 protect: protects H9c2 cardiomyocytes from peroxide injury; H2O2 injury protection, ATPLite, 2 h; protection from H2O2 cell death, % at 20 µM; 360,000 tested, 0.63% active;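 active = compounds giving at least 50% protection of heart cells from peroxide-induced death in the single-dose screen, raw or plate-pattern-corrected value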
Neddyl block: inhibitors of human cullin neddylation. TR-FRET cullin neddylation, biochemical. 360,000 tested, 0.58% active. inhibition, % at 25 µM. AID 651699. P61081+Q13564; in the data active = inhibition above about 36%
GRK2 inh: inhibitors of human GRK2 displacing RNA aptamer | P25098 | bead flow cytometry, FAM-aptamer displacement from GRK2 | inhibition of aptamer binding, % at 10 µM | 330,000 tested, 0.59% active;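 active = inhibition of aptamer binding above 40%, roughly 3 SD of noise, on plates passing a quality check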;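 also: median bead fluorescence of bound FAM aptamer so fluorescent compounds give negative values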
Target sequence (P25098 whole entry, looked up): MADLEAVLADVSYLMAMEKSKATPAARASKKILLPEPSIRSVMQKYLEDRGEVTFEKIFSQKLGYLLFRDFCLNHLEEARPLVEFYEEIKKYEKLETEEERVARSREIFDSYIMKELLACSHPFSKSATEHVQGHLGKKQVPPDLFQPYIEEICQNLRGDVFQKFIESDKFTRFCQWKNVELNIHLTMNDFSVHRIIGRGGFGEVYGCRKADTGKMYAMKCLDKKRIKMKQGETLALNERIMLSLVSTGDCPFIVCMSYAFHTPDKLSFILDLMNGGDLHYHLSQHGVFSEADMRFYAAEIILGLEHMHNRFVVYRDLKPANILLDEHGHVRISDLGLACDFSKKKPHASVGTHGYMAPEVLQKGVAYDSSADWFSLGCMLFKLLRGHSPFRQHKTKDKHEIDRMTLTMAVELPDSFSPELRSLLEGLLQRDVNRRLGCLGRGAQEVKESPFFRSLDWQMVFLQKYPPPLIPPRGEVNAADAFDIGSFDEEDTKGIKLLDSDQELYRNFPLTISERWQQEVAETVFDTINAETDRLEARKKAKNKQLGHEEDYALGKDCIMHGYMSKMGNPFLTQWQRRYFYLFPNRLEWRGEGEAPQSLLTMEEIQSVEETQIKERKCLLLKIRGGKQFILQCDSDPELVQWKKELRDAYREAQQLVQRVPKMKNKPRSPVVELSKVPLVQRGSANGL
HDAC3 inhib: blocks human histone deacetylase 3 | recombinant HDAC3, fluorogenic peptide/trypsin coupled, fluorescence | inhibition, % at 8.3 µM | 320,000 tested, 0.15% active; in the data active = inhibition above about 26%, passing the limit was not always enough; inconclusive = no clear call, values can overlap the other calls
Each line names hits and unclear results; the compound was inactive in the other large screens.

CCOCc1nnc(NC(=O)CS(=O)(=O)c2ccc(C)cc2)s1	none
O=C(Nc1ccc(O)c(-c2nc3ccccc3s2)c1)c1cc(=O)c2ccccc2o1	GRK2 inh 90
Cc1ccc(CNC(=O)CCc2nc3ccccc3c(=O)[nH]2)cc1	H9c2 protect 51
O=[N+]([O-])c1ccc(NS(=O)(=O)c2ccc(Cl)c(Cl)c2)cc1	none (no result: GRK2 inh, HDAC3 inhib)
Cc1nc(C)c(C(=O)Nc2cccc(F)c2)s1	none
Cc1c(C(=O)NNC(=O)c2csc(N3CCOCC3)n2)oc2ccc(Br)cc12	none (no result: GRK2 inh, HDAC3 inhib)
C[C@@H]1CN(c2c(F)c(F)c3c(=O)c(C(=O)O)cn(C4CC4)c3c2F)C[C@H](C)N1	Neddyl block 46 (not shown: GRK2 inh, HDAC3 inhib)
CC(C)Cc1nnc(NC(=O)C2CC(=O)N(c3ccc4c(c3)OCCO4)C2)s1 (stereo not drawn)	none
Cc1c(Cl)cccc1NC(=O)CNC(=O)Cc1n[nH]c(=O)c2ccccc12	H9c2 protect 88
CCCCN(C(=O)c1cc2ccccc2o1)c1c(N)n(CCCC)c(=O)[nH]c1=O	none
Cc1ccsc1/C=N\NC(=O)Cn1nnc2ccccc21	none
CC1CCCC(C)N1C(=O)COC(=O)c1nn(C)c(=O)c2ccccc12 (stereo not drawn)	none
CCN(C(=O)COC(=O)c1cc2ccccc2cc1OC)c1c(N)n(Cc2ccccc2)c(=O)[nH]c1=O	Neddyl block 56 (not shown: GRK2 inh, HDAC3 inhib)
O=C(/C=C/c1ccccc1)NC(=S)NNC(=O)c1cnccn1	H9c2 protect 57
CCCN(CC(=O)Nc1ccccc1C)C(=O)Cc1n[nH]c(=O)c2ccccc12	H9c2 protect 60
COC(=O)c1cccc(Nc2nc(-c3cccnc3)nc3ccccc23)c1	H9c2 protect 51
CC(=O)NC(Cc1ccccc1)C(=O)OCC(=O)c1ccccc1 (stereo not drawn)	none
CC(CNC(=O)CN1C(=O)NC2(CCCCC2)C1=O)c1ccccc1 (stereo not drawn)	none (no result: HDAC3 inhib)
COc1cc(OC)cc(C(=O)NNC(=O)c2ccccn2)c1	H9c2 protect 51
COc1ccc(CC(=O)N2CCN(c3ccc(C4=NNC(=O)CC4C)cc3)CC2)cc1 (stereo not drawn)	Neddyl block 46
COc1ccc(OC)c(-c2cc(C(=O)N/N=C/c3ccc(F)cc3)c3ccccc3n2)c1	Neddyl block 39
COc1ccc(/C=C2/SC(=O)N(CCNC(=O)C3CC(=O)N(Cc4ccccc4)C3)C2=O)cc1 (stereo not drawn)	none (no result: GRK2 inh, HDAC3 inhib)
Cc1cccc(NC(=O)COc2cccc3c2CCNC3=O)c1	H9c2 protect 59 (no result: GRK2 inh, HDAC3 inhib)
Cn1c(SCc2cccc(Br)c2)nnc1-c1ccccn1	none
O=C(O)CCn1c(=S)oc2ccccc21	none
COc1cccc(C2C3=C(CC(C)(C)CC3=O)Nc3cc4c(cc32)OCO4)c1 (stereo not drawn)	none (not shown: Neddyl block)
N#C/C(=C\c1cn(Cc2ccc(C#N)cc2)c2ccccc12)C(=O)NCc1cccs1	Neddyl block 43
COCCN(C(=O)COC(=O)/C=C/c1cccc(OC)c1)c1c(N)n(CC(C)C)c(=O)[nH]c1=O	Neddyl block 45 (not shown: GRK2 inh, HDAC3 inhib)
C#CCN1N=C(c2ccc(C)cc2)CSC1=O	none
COc1ccc(-c2cc3nc(-c4ccccc4)cc(N4CCN(C(C)=O)CC4)n3n2)cc1	H9c2 protect 80 (not shown: Neddyl block, GRK2 inh, HDAC3 inhib)
CCOC(=O)CNS(=O)(=O)c1cc(-c2n[nH]c(=O)c3ccccc23)ccc1C	H9c2 protect 61 (no result: GRK2 inh, HDAC3 inhib)
COc1ccc(-c2cccc(C3CC=CC4C3C(=O)N(Cc3ccccc3)C4c3ccc4ccccc4c3)c2)cc1 (stereo not drawn)	none
O=C(Nc1ncccc1O)c1ccc(Oc2ccccc2)cc1	HDAC3 inhib 56
CC(Oc1cccc(Br)c1)C(=O)NNC(=O)c1ccccn1 (stereo not drawn)	H9c2 protect 79
CC1(C)CC2CC(C)(CN2C(=O)COC(=O)c2n[nH]c(=O)c3ccccc23)C1 (stereo not drawn)	H9c2 protect 60
O=C(Nc1ccc(O)c(-c2nc3ccccc3s2)c1)c1cccs1	none
CC(NC=O)c1nc2ccccc2n1CCc1ccccc1 (stereo not drawn)	none
CC(C)(CCO)Nc1ncnc2onc(-c3ccc(F)cc3)c12	none
O=C(OCC(=O)N1CCc2ccccc21)c1n[nH]c(=O)c2ccccc12	H9c2 protect 73
Cc1ccc(-c2n[nH]c(=O)c3ccccc23)cc1S(=O)(=O)NCC1CCCO1 (stereo not drawn)	H9c2 protect 71
CCOC(=O)/C(C#N)=C1\Nc2ccccc2N=C1N(CC(C)C)CC(C)C	none
O=C(NO)c1ccc(C(=O)N(C2CCCCC2)C2CCCCC2)cc1	H9c2 protect 81, HDAC3 inhib inconclusive
COc1ccc(S(=O)(=O)N2CCCC(C(=O)NCC3CCCO3)C2)cc1C (stereo not drawn)	none
CCCC(C)NC(=O)c1c2c(nc3ccccc13)CCC2 (stereo not drawn)	none
Cc1cc(OCC(=O)N2CCOCC2)cc2oc(=O)c3ccccc3c12	H9c2 protect 59 (not shown: Neddyl block)
O=C(CCc1nc2ccccc2c(=O)[nH]1)Nc1nnc(SCc2ccc(Cl)cc2)s1	none
COc1ccc(CNC(=O)COC(=O)CCc2nc3ccccc3c(=O)[nH]2)cc1	none
O=C1OCC2=C1C(c1ccc(F)cc1)c1cc3c(cc1N2)OCO3 (stereo not drawn)	Neddyl block 42 (not shown: GRK2 inh, HDAC3 inhib)
Cc1ccc(-n2[nH]c(C)c(/C=N/Nc3ccc([N+](=O)[O-])cc3[N+](=O)[O-])c2=O)cc1	none (no result: HDAC3 inhib)
O=C(OCc1nnc(-c2ccc(Cl)cc2)o1)c1ccncc1	HDAC3 inhib inconclusive
CCNc1nc(NCC)n2c(SCC(=O)Nc3ccc(F)cc3)nnc2n1	none
CN(CC(=O)Nc1cccc(F)c1)C(=O)c1cccc(S(=O)(=O)N2CCN(c3ccc(F)cc3)CC2)c1	none (no result: GRK2 inh, HDAC3 inhib)
O=C1c2ccccc2-c2n[nH]c3cccc1c23	Neddyl block 42 (not shown: GRK2 inh, HDAC3 inhib)
OCCc1ccc(O)cc1	none
CC(=O)c1ccc(N2CCN(C(=O)C3CCCN(c4ncnc5c4nc4n5CCCCC4)C3)CC2)cc1 (stereo not drawn)	H9c2 protect 55
O=C(N/N=C/c1cccnc1)c1cccc(N2CCCC2=O)c1	none
CCOC(=O)c1nc(Nc2ccc(C(C)=O)cc2)c2ccccc2n1	H9c2 protect 82
CCn1ncc2c1C(=O)NC1c3ccccc3C(=O)N21 (stereo not drawn)	H9c2 protect 59
CCOC(=O)C1=C(COC(=O)c2cc(OC)c(OC)c(OC)c2)NC(=O)NC1C (stereo not drawn)	H9c2 protect 60
C=CCOC(=O)/C(=C/c1cccc2ccccc12)NC(=O)c1ccccc1	none
COc1cc(C(=O)N/N=C(\c2ccccc2)c2ccccn2)cc(OC)c1OC	H9c2 protect 78
CCOC(=O)c1cccc(Nc2nc(-c3cccnc3)nc3ccccc23)c1	H9c2 protect 55
Cc1cc(=O)oc2c(CN3CCCCC3)c(O)ccc12	none (not shown: Neddyl block, GRK2 inh, HDAC3 inhib)
O=C(NCc1ccc(CNC(=O)c2ccco2)cc1)c1ccco1	none (no result: HDAC3 inhib)
C=CCSc1nnc(-c2sc(-c3ccccc3)nc2C)n1C	none (not shown: Neddyl block)
COCCOC(=O)C1=C(C)NC(=O)NC1c1cccc2ccccc12 (stereo not drawn)	none
Cc1cc(Cl)ccc1NS(=O)(=O)c1c(C)[nH]c(=O)[nH]c1=O	none
COc1nnc(-c2ccc(C)c(S(=O)(=O)NCCO)c2)c2ccccc12	H9c2 protect 62
COc1cc2c(cc1OC)[C@@H]1Cc3cc4c(cc3[C@H](C2)N1C)OCO4	HDAC3 inhib 34
